Consider 1 sequence from paper PMC7862700, “An all-to-all approach to the identification of sequence-specific readers for epigenetic DNA modifications on cytosine”.

What all share (assay): DAPPL (digital affinity profiling via proximity ligation, sequencing); 10 mM Tris-HCl pH 7.5, 50 mM NaCl, 1 mM DTT, 4% glycerol, room temperature, 30 min; GST-TFs on glutathione beads, 16-mer random dsDNA library, 0.1% formaldehyde crosslink after washing; high values mean tight binding
In one test the target is T1, FEV (Homo sapiens, UniProt Q99581 1-238).
T1 sequence: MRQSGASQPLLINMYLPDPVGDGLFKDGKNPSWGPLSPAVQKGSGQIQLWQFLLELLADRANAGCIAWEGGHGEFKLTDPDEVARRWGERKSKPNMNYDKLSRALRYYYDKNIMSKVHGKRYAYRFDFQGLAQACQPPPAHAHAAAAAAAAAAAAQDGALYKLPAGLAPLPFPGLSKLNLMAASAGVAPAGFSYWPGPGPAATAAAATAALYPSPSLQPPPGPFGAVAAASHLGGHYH
The settings on record: protein: recombinant; tags: N-terminal GST; dsDNA, one strand shown. The method, boiled down: (§1)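 Binding signal is each hexamer's read frequency for a factor divided by its frequency in the tag-only sample. The factors were GST-fused human transcription factors from yeast, captured on glutathione beads, DNA-barcoded and pooled with that sample. Pools were incubated with 200 nmole of a random double-stranded 16-mer DNA library in Tris/NaCl/DTT/glycerol buffer at room temperature for 30 min, then washed, crosslinked with 0.1% formaldehyde, proximity-ligated with BsaI/T4 ligase (1 h, 37 °C), PCR-amplified and sequenced on an Illumina NextSeq500.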

A further test addresses ETV5 (Homo sapiens, UniProt P41161 1-510). As to conditions: protein: recombinant; tags: N-terminal GST; dsDNA, one strand shown. The method, boiled down: as §1
For the next test, the target named is HSF1 (Homo sapiens, UniProt Q00613 1-529). The settings on record: protein: recombinant; tags: N-terminal GST; chain copies: 3; dsDNA, one strand shown. The method, boiled down: as §1
Another test deals with T2, SPIC (Homo sapiens, UniProt Q8N5J4 1-248).
T2 sequence: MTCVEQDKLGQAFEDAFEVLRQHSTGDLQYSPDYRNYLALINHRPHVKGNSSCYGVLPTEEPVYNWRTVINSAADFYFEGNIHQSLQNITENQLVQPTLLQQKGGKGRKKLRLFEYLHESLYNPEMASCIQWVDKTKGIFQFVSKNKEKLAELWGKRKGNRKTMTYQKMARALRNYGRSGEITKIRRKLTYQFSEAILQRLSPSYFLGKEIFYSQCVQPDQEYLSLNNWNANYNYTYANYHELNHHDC
As to conditions: protein: recombinant; tags: N-terminal GST; dsDNA, one strand shown. The method, boiled down: as §1

The next test concerns the target ELF4 (Homo sapiens, UniProt Q99607 1-663). As to conditions: protein: recombinant; tags: N-terminal GST; dsDNA, one strand shown. The method, boiled down:
as §1

A further test addresses T3, ELK4 (Homo sapiens, UniProt P28324-2 1-405).
T3 sequence: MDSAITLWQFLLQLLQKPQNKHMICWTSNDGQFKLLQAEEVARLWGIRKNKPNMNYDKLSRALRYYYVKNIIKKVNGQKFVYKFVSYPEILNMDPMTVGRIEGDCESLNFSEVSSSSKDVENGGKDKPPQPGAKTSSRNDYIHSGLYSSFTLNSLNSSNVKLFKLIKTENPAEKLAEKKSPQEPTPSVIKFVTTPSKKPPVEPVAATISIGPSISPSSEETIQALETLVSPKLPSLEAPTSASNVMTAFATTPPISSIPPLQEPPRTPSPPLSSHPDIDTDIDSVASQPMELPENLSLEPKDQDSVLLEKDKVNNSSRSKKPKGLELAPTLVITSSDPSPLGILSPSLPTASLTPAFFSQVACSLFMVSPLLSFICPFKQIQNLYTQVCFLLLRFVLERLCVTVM
The settings on record: protein: recombinant; tags: N-terminal GST; dsDNA, one strand shown. The method, boiled down: as §1

A further test addresses T4, ETV2 (Homo sapiens, UniProt O00321 1-342).
T4 sequence: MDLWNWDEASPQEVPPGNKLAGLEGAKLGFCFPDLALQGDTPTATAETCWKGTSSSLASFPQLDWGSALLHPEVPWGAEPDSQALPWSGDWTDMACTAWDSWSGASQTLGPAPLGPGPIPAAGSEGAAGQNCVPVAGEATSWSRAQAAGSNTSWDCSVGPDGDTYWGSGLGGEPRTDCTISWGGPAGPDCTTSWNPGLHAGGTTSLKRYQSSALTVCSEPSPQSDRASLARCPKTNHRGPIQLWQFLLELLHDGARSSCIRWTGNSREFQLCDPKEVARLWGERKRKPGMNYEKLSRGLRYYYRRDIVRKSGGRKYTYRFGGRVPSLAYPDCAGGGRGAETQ
As to conditions: protein: recombinant; tags: N-terminal GST; dsDNA, one strand shown. The method, boiled down: as §1

The next test addresses T5, ELF3 (Homo sapiens, UniProt P78545 1-371).
T5 sequence: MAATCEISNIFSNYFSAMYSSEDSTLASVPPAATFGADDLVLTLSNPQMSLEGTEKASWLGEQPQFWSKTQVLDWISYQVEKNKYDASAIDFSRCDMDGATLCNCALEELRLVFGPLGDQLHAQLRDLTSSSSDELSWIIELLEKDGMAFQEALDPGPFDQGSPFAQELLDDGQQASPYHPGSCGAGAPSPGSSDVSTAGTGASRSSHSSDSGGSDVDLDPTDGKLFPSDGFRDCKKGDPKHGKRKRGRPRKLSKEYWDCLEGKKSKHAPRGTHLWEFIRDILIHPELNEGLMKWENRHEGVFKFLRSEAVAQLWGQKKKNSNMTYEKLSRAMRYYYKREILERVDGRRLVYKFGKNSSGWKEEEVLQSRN
The settings on record: protein: recombinant; tags: N-terminal GST; dsDNA, one strand shown. The method, boiled down:
as §1

For a further test, the target named is CRX (Homo sapiens, UniProt O43186 1-299). The settings on record: protein: recombinant; tags: N-terminal GST; dsDNA, one strand shown. The method, boiled down:
as §1

A further test concerns the target ETV1 (Homo sapiens, UniProt P50549 1-477). As to conditions: protein: recombinant; tags: N-terminal GST; dsDNA, one strand shown. The method, boiled down: as §1
The next test addresses T6, ERF (Homo sapiens, UniProt P50548 1-548).
T6 sequence: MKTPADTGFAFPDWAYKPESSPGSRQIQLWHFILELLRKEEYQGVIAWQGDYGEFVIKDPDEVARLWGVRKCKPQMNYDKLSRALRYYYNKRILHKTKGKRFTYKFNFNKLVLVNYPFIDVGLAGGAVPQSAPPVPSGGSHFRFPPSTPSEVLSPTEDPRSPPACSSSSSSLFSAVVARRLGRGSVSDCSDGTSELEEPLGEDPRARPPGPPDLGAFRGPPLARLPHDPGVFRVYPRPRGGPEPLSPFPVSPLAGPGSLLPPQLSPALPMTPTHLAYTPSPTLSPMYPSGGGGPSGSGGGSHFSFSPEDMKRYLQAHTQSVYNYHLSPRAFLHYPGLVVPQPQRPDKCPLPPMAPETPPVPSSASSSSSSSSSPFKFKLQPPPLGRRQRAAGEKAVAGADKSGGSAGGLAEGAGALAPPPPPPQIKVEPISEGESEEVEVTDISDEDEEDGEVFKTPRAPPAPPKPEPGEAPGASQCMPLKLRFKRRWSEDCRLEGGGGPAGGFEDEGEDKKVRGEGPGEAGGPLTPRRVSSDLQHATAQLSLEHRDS
The settings on record: protein: recombinant; tags: N-terminal GST; dsDNA, one strand shown. The method, boiled down: as §1

The target of the next test is T7, ETV3L (Homo sapiens, UniProt Q6ZN32 1-361).
T7 sequence: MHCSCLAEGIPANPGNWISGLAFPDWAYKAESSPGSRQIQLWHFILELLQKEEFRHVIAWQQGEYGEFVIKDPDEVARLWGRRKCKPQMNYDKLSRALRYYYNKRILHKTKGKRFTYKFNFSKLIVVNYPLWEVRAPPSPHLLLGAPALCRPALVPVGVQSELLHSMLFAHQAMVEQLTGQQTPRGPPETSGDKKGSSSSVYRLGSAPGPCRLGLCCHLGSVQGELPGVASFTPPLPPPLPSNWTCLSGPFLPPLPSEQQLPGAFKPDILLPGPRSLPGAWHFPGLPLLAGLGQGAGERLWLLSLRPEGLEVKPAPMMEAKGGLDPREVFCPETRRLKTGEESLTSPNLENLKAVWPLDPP
The settings on record: protein: recombinant; tags: N-terminal GST; dsDNA, one strand shown. The method, boiled down:
as §1

For another test, the target named is T8, ETS2 (Homo sapiens, UniProt P15036 1-469).
T8 sequence: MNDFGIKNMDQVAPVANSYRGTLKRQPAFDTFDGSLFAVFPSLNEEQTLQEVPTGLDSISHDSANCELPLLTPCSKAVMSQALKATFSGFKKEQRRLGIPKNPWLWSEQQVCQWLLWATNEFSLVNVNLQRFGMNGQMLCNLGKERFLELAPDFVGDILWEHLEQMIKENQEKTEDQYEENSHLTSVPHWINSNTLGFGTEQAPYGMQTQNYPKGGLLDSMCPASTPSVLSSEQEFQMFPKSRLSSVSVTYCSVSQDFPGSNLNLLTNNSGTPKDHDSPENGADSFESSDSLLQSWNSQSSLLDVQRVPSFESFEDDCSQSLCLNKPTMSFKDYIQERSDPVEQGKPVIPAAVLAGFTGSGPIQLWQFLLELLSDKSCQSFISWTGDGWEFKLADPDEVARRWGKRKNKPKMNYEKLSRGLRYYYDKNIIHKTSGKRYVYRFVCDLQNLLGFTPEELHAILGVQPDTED
The settings on record: protein: recombinant; tags: N-terminal GST; dsDNA, one strand shown. The method, boiled down: as §1

The next test addresses T9, SPDEF (Homo sapiens, UniProt O95238 1-335).
T9 sequence: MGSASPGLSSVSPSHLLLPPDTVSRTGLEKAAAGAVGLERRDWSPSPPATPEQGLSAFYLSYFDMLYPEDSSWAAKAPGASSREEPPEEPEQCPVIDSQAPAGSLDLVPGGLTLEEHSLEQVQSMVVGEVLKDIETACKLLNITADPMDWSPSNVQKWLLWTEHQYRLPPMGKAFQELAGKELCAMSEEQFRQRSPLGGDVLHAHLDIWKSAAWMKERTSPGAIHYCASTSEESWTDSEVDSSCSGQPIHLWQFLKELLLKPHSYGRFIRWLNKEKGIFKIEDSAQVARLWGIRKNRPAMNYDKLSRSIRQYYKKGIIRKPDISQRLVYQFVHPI
As to conditions: protein: recombinant; tags: N-terminal GST; dsDNA, one strand shown. The method, boiled down: as §1

The next test concerns the target T10, ETV7 (Homo sapiens, UniProt Q9Y603 1-341).
T10 sequence: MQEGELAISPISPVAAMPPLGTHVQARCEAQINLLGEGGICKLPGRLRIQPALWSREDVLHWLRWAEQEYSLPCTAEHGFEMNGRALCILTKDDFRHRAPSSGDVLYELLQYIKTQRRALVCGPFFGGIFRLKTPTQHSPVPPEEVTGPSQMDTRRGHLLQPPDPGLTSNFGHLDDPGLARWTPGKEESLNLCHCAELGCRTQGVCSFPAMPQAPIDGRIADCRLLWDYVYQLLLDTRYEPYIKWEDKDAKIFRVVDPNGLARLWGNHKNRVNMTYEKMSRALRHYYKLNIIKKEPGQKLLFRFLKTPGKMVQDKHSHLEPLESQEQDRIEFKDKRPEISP
As to conditions: protein: recombinant; tags: N-terminal GST; dsDNA, one strand shown. The method, boiled down: as §1

The target in a further test is T11, ELF5 (Homo sapiens, UniProt Q9UKW6-2 1-255).
T11 sequence: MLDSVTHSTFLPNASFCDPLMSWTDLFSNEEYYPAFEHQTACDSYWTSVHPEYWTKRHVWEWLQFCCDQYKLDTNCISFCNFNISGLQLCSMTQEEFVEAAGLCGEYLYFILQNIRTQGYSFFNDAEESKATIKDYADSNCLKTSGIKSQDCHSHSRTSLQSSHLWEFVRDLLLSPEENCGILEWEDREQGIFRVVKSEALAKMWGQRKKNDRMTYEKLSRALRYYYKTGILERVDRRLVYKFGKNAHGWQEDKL
As to conditions: protein: recombinant; tags: N-terminal GST; dsDNA, one strand shown. The method, boiled down:
as §1

The target in a further test is T12, ETV3 (Homo sapiens, UniProt P41162-2 1-143).
T12 sequence: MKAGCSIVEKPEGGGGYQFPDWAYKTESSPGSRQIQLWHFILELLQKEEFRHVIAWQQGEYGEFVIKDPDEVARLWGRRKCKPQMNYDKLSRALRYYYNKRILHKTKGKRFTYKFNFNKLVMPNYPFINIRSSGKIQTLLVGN
As to conditions: protein: recombinant; tags: N-terminal GST; dsDNA, one strand shown. The method, boiled down: as §1

A further test has as its target ETV6 (Homo sapiens, UniProt P41212 1-452). As to conditions: protein: recombinant; tags: N-terminal GST; dsDNA, one strand shown. The method, boiled down:
as §1

CRX, sequence (O43186 whole entry): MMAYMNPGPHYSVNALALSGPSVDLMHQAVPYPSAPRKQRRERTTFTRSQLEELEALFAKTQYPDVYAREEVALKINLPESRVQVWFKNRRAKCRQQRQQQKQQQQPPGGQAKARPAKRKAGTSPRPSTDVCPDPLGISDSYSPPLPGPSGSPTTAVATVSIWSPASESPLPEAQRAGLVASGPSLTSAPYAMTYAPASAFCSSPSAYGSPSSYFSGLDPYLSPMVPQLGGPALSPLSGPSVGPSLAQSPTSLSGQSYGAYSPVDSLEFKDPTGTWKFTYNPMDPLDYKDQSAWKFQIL
ETV5, sequence (P41161 whole entry): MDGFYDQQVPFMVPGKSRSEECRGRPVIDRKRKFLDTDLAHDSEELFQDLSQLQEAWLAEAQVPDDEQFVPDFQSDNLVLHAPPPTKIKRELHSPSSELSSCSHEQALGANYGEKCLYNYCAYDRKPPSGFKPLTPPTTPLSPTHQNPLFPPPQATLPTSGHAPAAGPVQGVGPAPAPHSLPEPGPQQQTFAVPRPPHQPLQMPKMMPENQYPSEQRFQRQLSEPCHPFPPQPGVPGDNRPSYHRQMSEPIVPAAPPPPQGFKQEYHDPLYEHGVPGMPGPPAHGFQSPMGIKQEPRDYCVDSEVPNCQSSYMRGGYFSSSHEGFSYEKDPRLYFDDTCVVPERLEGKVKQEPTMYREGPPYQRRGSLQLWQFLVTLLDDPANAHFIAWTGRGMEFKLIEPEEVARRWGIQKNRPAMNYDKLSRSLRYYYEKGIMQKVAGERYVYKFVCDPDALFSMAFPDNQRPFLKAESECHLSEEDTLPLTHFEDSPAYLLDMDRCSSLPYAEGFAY
ETV6, sequence (P41212 whole entry): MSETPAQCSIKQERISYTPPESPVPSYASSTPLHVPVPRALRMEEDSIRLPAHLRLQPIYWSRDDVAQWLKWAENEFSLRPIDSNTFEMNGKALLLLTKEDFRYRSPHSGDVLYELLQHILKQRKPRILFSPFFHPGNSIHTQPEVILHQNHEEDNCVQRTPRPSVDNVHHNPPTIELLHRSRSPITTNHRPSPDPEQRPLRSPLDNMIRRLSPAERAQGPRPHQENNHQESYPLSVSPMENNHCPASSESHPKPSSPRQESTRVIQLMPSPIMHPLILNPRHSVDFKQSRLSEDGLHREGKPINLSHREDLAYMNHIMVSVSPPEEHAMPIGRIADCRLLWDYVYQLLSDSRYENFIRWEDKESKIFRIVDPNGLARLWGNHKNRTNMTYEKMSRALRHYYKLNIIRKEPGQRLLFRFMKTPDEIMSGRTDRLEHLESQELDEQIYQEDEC
HSF1, sequence (Q00613 whole entry): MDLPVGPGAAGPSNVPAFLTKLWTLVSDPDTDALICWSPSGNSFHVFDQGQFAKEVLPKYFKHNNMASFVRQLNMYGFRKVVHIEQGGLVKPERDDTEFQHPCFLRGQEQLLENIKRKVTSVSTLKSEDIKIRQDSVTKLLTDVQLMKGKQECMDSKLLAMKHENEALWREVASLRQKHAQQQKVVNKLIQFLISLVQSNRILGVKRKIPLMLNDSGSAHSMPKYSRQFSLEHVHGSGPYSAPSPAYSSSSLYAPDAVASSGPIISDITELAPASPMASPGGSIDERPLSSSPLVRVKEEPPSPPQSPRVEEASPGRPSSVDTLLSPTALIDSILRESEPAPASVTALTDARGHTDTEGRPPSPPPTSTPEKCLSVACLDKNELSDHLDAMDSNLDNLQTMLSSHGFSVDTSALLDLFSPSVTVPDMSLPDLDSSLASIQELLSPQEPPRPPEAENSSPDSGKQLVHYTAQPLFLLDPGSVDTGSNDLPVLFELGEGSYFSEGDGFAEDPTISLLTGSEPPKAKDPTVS
ELF4, sequence (Q99607 whole entry): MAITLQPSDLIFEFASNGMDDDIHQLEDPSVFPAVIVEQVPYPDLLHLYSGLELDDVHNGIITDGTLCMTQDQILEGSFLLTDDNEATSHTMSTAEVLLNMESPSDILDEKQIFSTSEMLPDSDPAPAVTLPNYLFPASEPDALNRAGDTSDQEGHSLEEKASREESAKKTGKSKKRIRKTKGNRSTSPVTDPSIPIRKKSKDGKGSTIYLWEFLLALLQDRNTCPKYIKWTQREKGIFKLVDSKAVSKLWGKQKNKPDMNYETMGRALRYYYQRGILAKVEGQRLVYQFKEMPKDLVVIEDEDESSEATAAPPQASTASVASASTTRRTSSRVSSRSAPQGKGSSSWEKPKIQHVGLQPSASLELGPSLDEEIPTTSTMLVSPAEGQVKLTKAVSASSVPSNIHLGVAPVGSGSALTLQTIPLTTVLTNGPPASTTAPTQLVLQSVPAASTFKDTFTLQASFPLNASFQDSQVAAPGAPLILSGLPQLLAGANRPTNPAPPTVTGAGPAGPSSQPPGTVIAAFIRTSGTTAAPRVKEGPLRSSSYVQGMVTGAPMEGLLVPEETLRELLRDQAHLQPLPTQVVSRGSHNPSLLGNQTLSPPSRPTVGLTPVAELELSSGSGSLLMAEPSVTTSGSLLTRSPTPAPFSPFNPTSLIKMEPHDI
ETV1, sequence (P50549 whole entry): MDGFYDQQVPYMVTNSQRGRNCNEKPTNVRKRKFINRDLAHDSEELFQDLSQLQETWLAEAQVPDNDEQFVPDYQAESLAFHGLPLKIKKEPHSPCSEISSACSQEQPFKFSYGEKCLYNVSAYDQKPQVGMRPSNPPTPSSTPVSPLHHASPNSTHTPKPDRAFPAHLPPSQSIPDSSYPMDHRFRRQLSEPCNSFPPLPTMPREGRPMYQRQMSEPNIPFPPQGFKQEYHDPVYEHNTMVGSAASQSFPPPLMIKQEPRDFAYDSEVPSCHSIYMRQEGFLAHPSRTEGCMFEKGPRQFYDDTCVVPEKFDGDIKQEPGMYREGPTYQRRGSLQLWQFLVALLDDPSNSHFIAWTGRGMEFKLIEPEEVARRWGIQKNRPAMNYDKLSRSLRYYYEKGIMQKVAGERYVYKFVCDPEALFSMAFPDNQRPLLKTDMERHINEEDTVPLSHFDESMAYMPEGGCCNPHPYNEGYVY

For CTACTG, the binding signal was 1.33 fold enrichment (6-mer frequency, TF over GST control) with FEV; 1.35 fold enrichment (6-mer frequency, TF over GST control) with ETV5; 1.24 fold enrichment (6-mer frequency, TF over GST control) with HSF1; 1.32 fold enrichment (6-mer frequency, TF over GST control) with SPIC; 1.26 fold enrichment (6-mer frequency, TF over GST control) in the test with ELF4; 1.26 fold enrichment (6-mer frequency, TF over GST control) in the test with ELK4. Also, the binding signal in the test with ETV2 is 1.4 fold enrichment (6-mer frequency, TF over GST control); with ELF3, 1.3 fold enrichment (6-mer frequency, TF over GST control); with CRX it was 1.08 fold enrichment (6-mer frequency, TF over GST control); with ETV1, 1.3 fold enrichment (6-mer frequency, TF over GST control); in the test with ERF it was 1.4 fold enrichment (6-mer frequency, TF over GST control); in the test with ETV3L, 1.37 fold enrichment (6-mer frequency, TF over GST control). Also, the binding signal is 1.34 fold enrichment (6-mer frequency, TF over GST control) with ETS2; 1.21 fold enrichment (6-mer frequency, TF over GST control) with SPDEF; 1.26 fold enrichment (6-mer frequency, TF over GST control) with ETV7; 1.32 fold enrichment (6-mer frequency, TF over GST control) in the test with ELF5; 1.16 fold enrichment (6-mer frequency, TF over GST control) in the test with ETV3; 1.24 fold enrichment (6-mer frequency, TF over GST control) with ETV6.
